About 83,000 compounds went through this panel and 20% of them were active in at least one assay; those are over-represented in the sample as a whole.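 The test compound was applied at a single concentration to cells in 96-well plates for 48 hours, and percent growth was recorded.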 Values without a mark were called inactive. Activity calls are given as the source filed them. How the source made its calls: active means growth percent below 10; inactive means the rest.
How the values were obtained:
Assay in all cases: NCI-60 one-dose screen, 48 h (100 = growth as untreated, 0 = no growth, -100 = all killed)
Details in all cases: 10 µM unless noted
[1] = system: DU-145 prostate
[2] = system: K-562 leukemia
[3] = system: MALME-3M melanoma
[4] = system: MDA-MB-231 breast
[5] = system: RXF 393 renal
[6] = system: SF-268 CNS
[7] = system: SF-295 CNS
[8] = system: SF-539 CNS
[9] = system: UACC-257 melanoma
[10] = system: M14 melanoma
[11] = system: HCT-15 colon
[12] = system: SNB-75 CNS
[13] = system: SNB-19 CNS
[14] = system: U251 CNS
[15] = system: PC-3 prostate
[16] = system: SK-MEL-5 melanoma
[17] = system: UACC-62 melanoma
[18] = system: LOX IMVI melanoma
[19] = system: SK-MEL-28 melanoma
[20] = system: HT29 colon

With `COC(=O)[C@H](CSC)N(C)C(=O)[C@@H]1CSSC[C@@H](NC(=O)c2nc3ccccc3cc2O)C(=O)NCC(=O)N1C` the growth [1] was 77.6%, the growth [2] was 48.8% and the growth [3] was 96.7%. For the same molecule, the growth [4] was 81.3%, the growth [5] was 101% and the growth [6] was 79.2%. For the same molecule, the growth [7] was 114%, the growth [8] was 87.2% and the growth [9] was 76.1%. For the same molecule, the growth [10] was 46.2%, the growth [11] was 99.1% and the growth [12] was 132%. For the same molecule, the growth [13] was 92.7%, the growth [14] was 91.2% and the growth [15] was 72.7%. It also gave a growth [16] of 38%, a growth [17] of 60% and a growth [18] of 48.3%. It also gave a growth [19] of 83.4%.
In the case of `COc1ccc2c(c1)C(=O)/C(=C/c1cccc(OCC(=O)Nc3nc(C)c(C)s3)c1)O2`, the growth [1] is reported as -76.3% (active), the growth [2] is reported as -72.2% (active) and the growth [3] is reported as -58% (active). The growth [4] was -25.1% (active), the growth [5] was -57.2% (active) and the growth [6] was -45.5% (active). The growth [7] was -82.7% (active), the growth [8] was -80.6% (active) and the growth [9] was 37%. For the same molecule, the growth [10] was -44.4% (active), the growth [11] was 12.3% and the growth [12] was -95.3% (active). For the same molecule, the growth [13] was 80.6%, the growth [14] was 0% (active) and the growth [16] was 40.4%. For the same molecule, the growth [17] was 47.1%, the growth [18] was -63.9% (active) and the growth [19] was 11.2%.
`Cc1cc(=O)oc2c1ccc1oc(C#N)c(C)c12` showed a growth [1] of 102%, a growth [2] of 108% and a growth [3] of 97.2%. For the same molecule, the growth [4] was 107%, the growth [5] was 113% and the growth [6] was 99.9%. The growth [7] was 102%, the growth [8] was 98.9% and the growth [9] was 105%. For the same molecule, the growth [10] was 100%, the growth [11] was 98.9% and the growth [12] was 92.9%. For the same molecule, the growth [13] was 99.9%, the growth [14] was 99.4% and the growth [15] was 90.4%. The growth [16] was 100%, the growth [17] was 99.9% and the growth [18] was 88.2%. For the same molecule, the growth [19] was 96.5%.
In the case of `Cc1cccc(Cc2cnc(NC(=O)c3ccc4nnsc4c3)s2)c1`, the growth [1] is reported as 74%, the growth [2] is reported as 39.4% and the growth [3] is reported as 95.3%. The growth [4] was 111%, the growth [5] was 97.5% and the growth [6] was 89.9%. The growth [7] was 93.7%, the growth [8] was 91% and the growth [9] was 95.4%. The growth [10] was 64.6%, the growth [11] was 68.6% and the growth [12] was 105%. It also gave a growth [13] of 96.1%, a growth [14] of 88.7% and a growth [15] of 66.1%. The growth [16] was 97.3%, the growth [17] was 35.3% and the growth [18] was 34.6%. It also gave a growth [19] of 103%.
`COc1ccc(-c2nc(SCC(=O)Nc3nc(-c4ccccc4)cs3)[nH]c(=O)c2C#N)cc1` showed a growth [1] of 118%, a growth [2] of 93.5% and a growth [3] of 90.1%. It also gave a growth [4] of 95.1%, a growth [5] of 96.6% and a growth [6] of 95.9%. The growth [7] was 96.3%, the growth [8] was 103% and the growth [9] was 109%. For the same molecule, the growth [10] was 89.6%, the growth [12] was 70.4% and the growth [13] was 109%. For the same molecule, the growth [14] was 103%, the growth [15] was 86% and the growth [16] was 102%. The growth [17] was 92.1% and the growth [18] was 92.9%.
With `Cc1cc(Cl)nc(NCc2cc(Nc3ccnc4cc(Cl)ccc34)ccc2F)n1` the growth [1] was 52.3%, the growth [2] was 26.9% and the growth [3] was 77.2%. The growth [4] was 54.4%, the growth [5] was 61.2% and the growth [6] was 58.2%. It also gave a growth [7] of 69.5%, a growth [8] of 70.5% and a growth [9] of 64.2%. For the same molecule, the growth [10] was 60.9%, the growth [20] was 9.26% (active) and the growth [12] was 83.3%. It also gave a growth [13] of 80.6%, a growth [14] of 48.9% and a growth [15] of 52.7%. The growth [16] was 56.5%, the growth [17] was 70.7% and the growth [18] was 10.4%. The growth [19] was 94.1%.
Work on `CCOC(=O)C/C(C)=N\NC(=O)c1ccncc1` yielded a growth [1] of 107%, a growth [2] of 93.2% and a growth [3] of 83.8%. The growth [4] was 102%, the growth [5] was 72.3% and the growth [6] was 101%. It also gave a growth [7] of 92.9%, a growth [8] of 97.7% and a growth [9] of 107%. It also gave a growth [10] of 106%, a growth [20] of 100% and a growth [12] of 107%. For the same molecule, the growth [13] was 87.7%, the growth [14] was 107% and the growth [15] was 96.5%. It also gave a growth [16] of 104%, a growth [17] of 88.1% and a growth [18] of 105%. The growth [19] was 116%.
`Cc1cc(/C=C\c2ccc3ccccc3[n+]2C)c(O)c2ncccc12` was tested, and the growth [1] was 26.2%, the growth [2] was 8.28% (active) and the growth [3] was -4.74% (active). For the same molecule, the growth [4] was 4.71% (active), the growth [5] was -20.3% (active) and the growth [6] was 14.1%. The growth [7] was 0.202% (active), the growth [8] was -36.9% (active) and the growth [9] was 16.4%. The growth [10] was -51.6% (active), the growth [20] was 25.7% and the growth [12] was 37.8%. The growth [13] was 11.9%, the growth [14] was 9.3% (active) and the growth [15] was 34.1%. For the same molecule, the growth [16] was 6.19% (active), the growth [17] was -26.5% (active) and the growth [18] was -27.2% (active). The growth [19] was 25.7%.

— PubChem BioAssay (NCI)
